According to PubChem BioAssay (NCATS):
Records with an inconclusive call do not appear. The source made the active and inactive calls. The call rests on the fitted dose curve; in most records, active means well fitted inhibition curve with a large enough effect; inconclusive means small, poorly fitted or top-dose-only effect; inactive means flat fitted curve, though single readings scatter. Where a SMILES comes first, the peptide text is derived from it. [ ]: non-standard residue; d: D form. ξ: configuration not given here. ξTyr(βOH) = NC(C(=O)O)C(O)c1ccc(O)cc1

Experiment: P-glycoprotein substrates identified in KB-8-5-11 adenocarcinoma cell line, qHTS therapeutic library screen (AID 1346987); further: nearly all actives have a fitted effect of over 65% in size
Settings: KB-8-5-11 (P-gp overexpressing) viability, CellTiter-Glo, 72 h; series mostly up to 44.5 µM; activity change, negative = cytotoxicity: at the top concentration
How it was run: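 Luminescence from CellTiter-Glo, read 5 min after addition, quantified survival of KB-8-5-11 (P-gp-overexpressing) cells exposed to compounds for 72 h. AC50 was derived from concentration-response curves.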
On the % scale 0 is the no-effect control and ±100 the full control effect.

Structure (SMILES) | outcome | activity change, negative = cytotoxicity
CNC(C)C(=O)NC(C(=O)N1CCCC1C(=O)Nc1cccc2ncccc12)C(C)C (configuration not stated) | inactive | –
N[C@@H](CC(=O)Nc1ccc(Oc2cc(F)c(F)cc2Br)cc1)C(=O)O | – | -6.13% (inactive)
CN(C)C(=O)C(O)C(Cc1ccccc1)NC(=O)c1cc2cc(Cl)ccc2[nH]1 (configuration not stated) | – | -5.12% (inactive)
CC(=O)O[C@@]1(C)[C@@H]2CC(=C(C)C)C(=O)C[C@@]2(C)CC[C@H]1OC(=O)C1(C)OC1C (some centres not stated) | – | -5.3% (inactive)
COc1cc(O)cc(C)c1C(=O)OC1C(CO)OC(n2ccc(=O)[nH]c2=O)C1OC(C)=O (configuration not stated) | inactive [at 17.3 µM] | –
O=C(O)[C@H]1Cc2ccccc2CN1 | – | 6.15% [at 5.11 µM] (inactive)
C/C(=C/CO)CC[C@H]1[C@]2(C)C[C@H](O)CC(C)(C)[C@H]2CC[C@]1(C)O | – | 4.85% (inactive)
CC(C)(O)C1CCC2(C)CCCC(C)(O)C2C1 (configuration not stated) | – | 7.4% (inactive)
CC(C)[C@](O)(c1ccc2cc(OC(F)F)c(OC(F)F)cc2c1)c1cn[nH]n1 | – | -10.2% (inactive)
C[C@H]1/C=C/C=C/C=C/C=C/C=C/[C@@H](O)[C@H](C(=O)O)[C@H](O)C[C@H](O)CCC[C@H](O)C[C@H](O)C[C@H](O)[C@@H](C)C(=O)O[C@@H]1C | inactive [at 17.3 µM] | –
C/C=C(\C)C(=O)OC1CC2C(CC=C3CC(OC4CC(OC)C(OC5CC(OC)C(OC6CC(OC)C(OC7CC(OC)C(OC8CC(OC)C(OC9OC(CO)C(O)C(O)C9O)C(C)O8)C(C)O7)C(C)O6)C(C)O5)C(C)O4)CCC32C)C2(O)CCC(C(C)=O)C12C (configuration not stated) | inactive [at 9.29 µM] | –
CC1=CCC[C@@H]2[C@@](C)(CCc3ccoc3)[C@H](C(=O)O)CC[C@@]12C | – | 1.12% (inactive)
C[C@@H]1O[C@@H](O[C@H]2[C@@H]3C=CO[C@@H](O[C@@H]4O[C@H](CO)[C@@H](O)[C@H](O)[C@H]4O)[C@@H]3[C@@]3(CO)O[C@@H]23)[C@H](O)[C@H](OC(=O)/C=C/c2ccc(O)cc2)[C@H]1OC(=O)/C=C/c1ccc(O)cc1 | inactive [at 17.3 µM] | –
COc1ccc(C2COc3cc(O)ccc3C2)c(O)c1OC (configuration not stated) | – | 5.83% (inactive)
CC1(C(=O)O)CCCC2(C)C3CCC4CC3(CCC12)CC4(O)CO (configuration not stated) | – | -1.07% (inactive)
COc1ccc2[nH]c(S(=O)Cc3ncc(C)c(OC)c3C)nc2c1 (configuration not stated) | – | -10.2% (inactive)
CC(C)(O)[C@@H]1CC[C@]2(CO)[C@@H](O)CC[C@](C)(O)[C@H]2[C@@H]1O[C@@H]1O[C@H](CO)[C@@H](O)[C@H](O)[C@H]1O | – | 2.4% [at 17.3 µM] (inactive)
COC(=O)[C@H](O)[C@H]1C(C)(C)[C@H](OC(C)=O)[C@@]2(O)C(=O)[C@]1(C)C1CC[C@]3(C)C(CC(=O)O[C@H]3c3ccoc3)[C@]13O[C@@H]32 (some centres not stated) | – | -5.25% [at 17.3 µM] (inactive)
COC(=O)C1=CO[C@@H](O[C@@H]2O[C@H](CO)[C@@H](O)[C@H](O)[C@H]2O)[C@@H]2[C@@H](CO)[C@@H](O)C(O)[C@H]12 (some centres not stated) | inactive [at 17.3 µM] | –
CC(=O)NC1CC(=O)C23C(=O)NC(Cc4c[nH]c5ccccc45)C2C(C)=C(C)C(O)C3/C=C/CC(C)/C=C(/C)C(O)C1O (configuration not stated) | – | 2.46% [at 17.3 µM] (inactive)
CC1CC(=O)C2C(O)(C1)CC(O)C13OC1c1c(O)cccc1C(=O)C23O (configuration not stated) | inactive | –
CC1CCC2(NC1)OC1C(O)C3C4CCC5CC(O[C@@H]6O[C@H](CO)[C@@H](O)[C@H](O)[C@H]6O[C@@H]6O[C@@H](C)[C@H](O)[C@@H](O)[C@H]6O)CCC5(C)C4CCC3(C)C1C2C (some centres not stated) | – | 2.81% [at 17.3 µM] (inactive)
CC(=O)OC1CC(C(C)(C)O)OC2CCC3(C)OC4=C(C(=O)C=C5C(C)C(OC(C)=O)C6(C)C(C)OC546)C(O)C3C12C (configuration not stated) | – | -2.89% [at 17.3 µM] (inactive)
COc1cc(O)c2c(c1)C1(OC2=O)C(C)=CC(=O)C1O (configuration not stated) | – | 2.74% (inactive)
COc1ccccc1CN[C@H]1CCCN[C@H]1c1ccccc1 | – | -9.07% (inactive)
CC(C)C1NC(=O)CNC(=O)C2CCCN2C(=O)C(Cc2c[nH]c3ccccc23)NC(=O)CNC(=O)C(C(O)c2ccc(O)cc2)NC(=O)CNC1=O (configuration not stated) (cyclo(G[ξTyr(βOH)]GWPGV); configuration not given here) | inactive [at 17.3 µM] | –
C/C=C/C=C/C=C/C(=O)OC1C=C2C(O)OC(=O)[C@]2(O)[C@@]2(C)CCCC(C)(C)[C@H]12 (some centres not stated) | – | -12.5% [at 17.3 µM] (inactive)
